Assay outcomes as filed in PubChem.
The list is not random: actives were taken first. Their share in the collection is about 2.8%.
Pol beta inh = qHTS Assay for Inhibitors of DNA Polymerase Beta; P06746; Pol beta primer extension/strand displacement, fluorescence kinetic; Potency, µM (series often up to 114 µM), for the others: top-dose activity change, negative = inhibition, most hits filed as inhibitors; hit rate 1.3% among 340,000; note: potency is the fitted concentration of half-maximal effect; % is set by controls: 0 for no effect and ±100 for the full control effect
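Kinetic readout of DNA synthesis with strand displacement by Pol beta. Compound and 10 nM enzyme sit 15 min at room temperature; 50 nM substrate starts the reaction, read immediately and at 10 min.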
Pol kappa inh = qHTS for Inhibitors of Polymerase Kappa. DNA polymerase kappa (Homo sapiens), Q9UBT6. purified Pol kappa, fluorescent DNA synthesis assay, 10 min. Potency, µM (top dose mostly 107 µM), inactives show at the highest dose activity, negative = inhibition, hits mostly inhibitors. hit rate 0.53% among 400,000. AID 588579, 2011; note: potency is the fitted concentration of half-maximal effect; % is set by controls: 0 for no effect and ±100 for the full control effect
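Kinetic fluorescence readout at 0 and 10 min followed reaction start with substrate at 50 nM final. Beforehand, enzyme (10 nM Pol kappa) stood 15 min with compound at room temperature; buffer-only wells were negative controls.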
POLH inh = qHTS for Inhibitors of Polymerase Eta; DNA polymerase eta (Homo sapiens), Q9Y253; recombinant Pol eta, fluorescent DNA replication assay; Potency, µM (series often up to 114 µM), without a hit: at the highest dose activity change, negative = inhibition, usual class: inhibitors; hit rate 1.2% among 390,000; note: potency is the fitted concentration of half-maximal effect; % is set by controls: 0 for no effect and ±100 for the full control effect
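Pol eta at 10 nM preincubated with compounds 15 min at room temperature; reaction started with fluorescent substrate (50 nM final) and read kinetically at 0 and 10 min.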
WRN helicase inh = qHTS for Inhibitors of WRN Helicase; Bifunctional 3'-5' exonuclease/ATP-dependent helicase WRN (Homo sapiens), Q14191; WRN helicase unwinding, fluorescent forked duplex, kinetic; Potency, µM (highest dose often 114 µM), without a hit: at the top dose activity change, negative = inhibition, usual class: inhibitors; hit rate 0.46% among 360,000; note: potency is the fitted concentration of half-maximal effect; % is set by controls: 0 for no effect and ±100 for the full control effect; nearly all actives have a fitted effect of over 55% in size
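WRN at 20 nM final preincubated with compound 15 min at room temperature; reaction started with 100 nM fluorophore/quencher forked duplex oligonucleotide and 2 mM ATP final. Unwinding followed kinetically by red fluorescence (ex 525, em 598 nm).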
POLI inh = qHTS for Inhibitors of Polymerase Iota; hit rate 1% among 390,000; Potency, µM (series often up to 115 µM), for the others: top-dose activity, negative = inhibition, hits mostly inhibitors; Pol iota fluorescent replication assay, 10 min; note: potency is the fitted concentration of half-maximal effect
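Fluorescent replication assay read twice, at 0 min and 10 min after adding 50 nM (final) substrate. Enzyme (10 nM) and compounds were first incubated 15 min at room temperature; enzyme-free buffer wells were negative controls.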
PI5P4K alpha inh = qHTS for Inhibitors of phosphatidylinositol 5-phosphate 4-kinase (PI5P4K). PI5P4Kalpha enzyme, ADP-Glo luminescence, 60 min; hits give low values. AID 652105, 2013. max response, %. Phosphatidylinositol 5-phosphate 4-kinase type-2 alpha (Homo sapiens), P48426. hit rate 1.2% among 330,000; active = max response of -50% or lower; inconclusive = between -30% and -50%; inactive = -30% or higher; note: value at the top dose of about 77 µM; % is set by controls: 0 for no effect and ±100 for the full control effect
Target sequence (P48426 whole entry, looked up): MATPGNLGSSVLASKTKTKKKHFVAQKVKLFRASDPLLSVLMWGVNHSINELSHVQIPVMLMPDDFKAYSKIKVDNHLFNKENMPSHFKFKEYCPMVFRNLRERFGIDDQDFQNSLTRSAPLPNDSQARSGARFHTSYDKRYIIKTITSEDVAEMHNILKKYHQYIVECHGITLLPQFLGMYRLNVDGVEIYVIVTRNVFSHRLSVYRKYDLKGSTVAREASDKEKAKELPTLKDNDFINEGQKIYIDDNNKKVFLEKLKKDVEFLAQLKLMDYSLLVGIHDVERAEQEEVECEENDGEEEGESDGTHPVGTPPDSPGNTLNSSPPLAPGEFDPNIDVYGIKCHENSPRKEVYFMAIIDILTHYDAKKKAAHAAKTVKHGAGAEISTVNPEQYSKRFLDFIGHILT
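ADP-Glo luminescence end-point read after a 60 min room-temperature kinase reaction of PI5P4Kalpha plus substrate, initiated with ATP at 5 microM final. Buffer: 0.038 M HEPES pH 7.4, EGTA, 0.1% CHAPS, 5% DMSO.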
An asterisk follows results filed as active; ? = inconclusive; / = no result shown; [ ] = dose if it differs, or a comment. Unless noted, calls come from the whole dose curve; as a rule, active = well fitted curve in the direction sought with a large enough effect; inconclusive = small, poorly fitted or top-dose-only effect, or another doubt; inactive = no such curve, though single readings can be large; an effect the other way counts as inactive or inconclusive.

SMILES | Pol beta inh | Pol kappa inh | POLH inh | WRN helicase inh | POLI inh | PI5P4K alpha inh
Cc1ccccc1NC(=O)c1c(C)[nH]c(=S)c(C#N)c1-c1ccco1 | -27% | -8% | -9% | 0% | ? | -63*
COc1cc(C(=O)Nc2ccc(C)c(S(=O)(=O)N(C)C)c2)ccc1OCC(=O)N1CCOCC1 | / | -9% | ? | 3%[11.6 µM] | 50µM* | -12
N#Cc1c(N)nc2c3c(sc(=N)c2c1N)NC(=O)CC3c1c(F)cccc1Cl (stereo unspecified) | 27% | -17% | ? | -26% | 27% | -67*
COc1ccc(N2C(=O)C3CC(C)=C(C)CC3C2=O)c(OC)c1 (stereo unspecified) | 3% | 4% | -2% | 2% | -6% | 1
CCn1ccc2cc(S(=O)(=O)N3CCCN(C(=O)Nc4ccc(C)cc4Cl)CC3)ccc21 | 5% | -5%[60.1 µM] | -12% | / | 14% | /
CN(c1ccc(C(=O)N/N=C/c2cccc([N+](=O)[O-])c2)cc1)S(=O)(=O)c1ccccc1 | 12% | -3% | -3% | 4% | 11% | -5
Cc1cc(Nc2ccccc2Cl)n2nc(-c3ccco3)nc2n1 | 6% | 0%[60.1 µM] | 7% | / | 14% | /
O=C(NNc1c2ccccc2nc2ccccc12)c1ccc(O)cc1 | 79µM* | -10%[60.1 µM] | -6% | -4%[11.6 µM] | -6% | -28
CCCn1c(CCC(=O)O)ccc1-c1ccc(OC)cc1 | 25µM* | -4%[60.1 µM] | ? | -27% | 6% | /
Cc1cccc(C)c1Nc1n[nH]c(=S)s1 | / | / | -11% | -6% | / | -73*
COc1ccccc1/C=C/C=N/n1c(-c2n[nH]c3c2CCC3)n[nH]c1=S | 7.9µM* | -27% | ? | -5% | 26% | ?
Fc1ccc(Nc2nc(-c3ccncc3)cs2)cc1 | 10µM* | -19% | 5% | -7% | 86% | 2
CC(C)S(=O)(=O)C1=NSC2=NC(=O)/C(=C\c3ccc(-c4ccccc4)o3)C(=N)N21 | 79µM* | ? | 18µM* | ? | -12% | -102*
Nc1ccccc1Nc1nc2ccccc2[nH]1 | 7% | -6% | -10% | -27% | 90% | 0
Nc1nc(SCC(=O)Nc2ccc(OC(F)(F)F)cc2)[nH]c(=O)c1NC(=O)c1ccc(Br)o1 | 40µM* | -33% | ? | -28% | -11% | 1
CC(=O)NN1C(=O)/C(=C\c2ccc(Br)o2)SC1=S | 28µM* | ? | 25µM* | -17%[57.1 µM] | ? | -2
N#CCCN(Cc1ccccc1)C(=O)c1cccs1 | 0.16µM* | -2% | -21% | 2% | 50% | 4
COc1ccc(/C=N/Nc2cc(C)nc3ccccc23)cc1 | 79µM* | -23% | ? | ? | ? | -4
O=C1CC(=O)CC(c2ccco2)C1 | ? | ? | 18µM* | -7% | ? | 0
CCOC(=O)c1ccc(NC(=O)c2cc3c(n(-c4ccc(C)cc4)c2=O)CC(C)(C)CC3=O)cc1 | -4% | 89µM* | -19% | / | ? | /
COc1ccc(-c2cc(C(C)=O)c(C)n2CCC(=O)Nc2ccc(C(F)(F)F)cc2)cc1 | ? | -9%[60.1 µM] | -1% | / | ? | /
O=C(CCS(=O)(=O)c1ccc(Br)cc1)NC1CCCCCC1 | ? | -4% | 25µM* | -13%[11.6 µM] | 15% | 1
CCN1C(=O)/C(=C/c2cn(-c3ccccc3)nc2-c2cccnc2)SC1=S | / | 3% | -19% | 8% | -2% | 1
COc1cc(/C=N/NC(=O)c2ccncc2)ccc1OC(C)=O | 28% | 5% | -13% | -1% | 0% | 0
COC(=O)c1ccc(Cn2nnc3sc4c(c3c2=O)CCCC4)cc1 | ? | -6% | / | / | -8% | /
SMILES | Pol beta inh | Pol kappa inh | POLH inh | WRN helicase inh | POLI inh | PI5P4K alpha inh
CC(C)Oc1ccc(C(=O)NCC(=O)N2CCN(S(=O)(=O)/C=C/c3ccccc3)CC2)cc1 | / | 0% | -7% | 2% | -29% | -2
O=C(Cc1ccc(-n2cccc2)cc1)N1CCc2ccccc21 | 22µM* | -35% | ? | -8% | ? | -23
O=C(COc1ccccc1)NN1C(=O)CSC1=S | 4% | -13%[60.1 µM] | -20% | -4% | -24% | -3
COc1cc(/C=C2/C(=O)NN(c3ccc(Cl)cc3)C2=O)cc(Br)c1O | ? | -21% | -13% | -23% | ? | ?
O=C(Nc1ccc(O)c2c(=O)cc(-c3ccccc3Cl)oc12)c1cc(Cl)cc(Cl)c1 | / | -26% | / | / | 13% | /
CC(C)c1ccc(OCC(=O)N2CCc3ccccc3C2)cc1 | 7% | 5% | -18% | 3% | 22% | 4
CCOc1ccc(CNC(=O)C2CCN(c3nnc(C)c4c(C)n(-c5ccc(C)cc5)nc34)CC2)cc1 | 7.9µM* | -37% | ? | -32%[11.6 µM] | ? | -4
C=C(C)CCC(C)N1CCC(n2nccc2NC(=O)CCOc2ccccc2)CC1 (stereo unspecified) | 3% | -9% | -5% | -20% | 11% | 4
O=C(Nc1ccccc1C(=O)O)c1ccc(CN2C(=O)c3ccccc3C2=O)cc1 | 1% | -2% | -10% | -13%[57.1 µM] | 58% | -53*
O=c1oc2ccccc2nc1/C=C(\O)c1ccccc1 | 17% | 1% | 10% | -5%[11.6 µM] | -18% | -3
Cc1c(Cl)sn(-c2ccc(Cl)cc2)c1=O | -1% | -6% | 5% | 16µM* | 64% | -73*
COc1ccccc1N1CC(C(=O)Nc2ccc(S(=O)(=O)N3CCCC3)cc2)CC1=O (stereo unspecified) | / | -2% | -6% | 2% | ? | 0
CC1CCC(C(=O)NNC(=O)c2cc(-c3ccco3)[nH]n2)CC1 (stereo unspecified) | 0% | 1% | -4% | -8% | 16% | -3
Cc1ccc(-n2c(O)c(/C=N/NC(=O)C3COc4ccccc4O3)c3ccccc3c2=O)cc1 (stereo unspecified) | -13% | -9% | ? | -28% | 6% | ?
CCc1c(C(=O)N/N=C/c2ccc(C)o2)csc1C | 0% | -2% | -5% | 4% | 2% | -1
CC1CCN(CCCNC(=O)c2cc3c(s2)-c2ccccc2OC3)CC1 | -19% | 13% | -16% | -2% | 3% | -3
Cc1ccc(-c2ccc(CCC(=O)O)n2-c2ccc(C)c(Cl)c2)cc1 | ? | 0% | 6% | / | 16% | /
O=C(/C=C/c1cc[n+](CC(=O)c2ccc3cccc4c3c2CC4)cc1)c1ccc2cccc3c2c1CC3 | 12% | -7% | ? | -11% | 117% | -69*
